Structures are written as SMILES. Values without a mark were called inactive. For some of these results: Entries with a potency or affinity are not part of this list. Active and inactive are the calls of the source. Unless noted, no rule for the calls is given here.

A short description of assay [1]: antimalarial activity against Dd2 strain (AID 2302;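 active = growth inhibition above 50% at the single 2 µM test dose, taken to imply half-maximal potency below 2 µM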;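 also: 0% = DMSO untreated growth and 100% = chloroquine plus artemisinin killed control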). The note with it: P. falciparum Dd2 in RBCs, LDH growth readout, 72 h; at 2 µM; hits give high values.
Assay [2] can be described thus: HepG2 cytotoxicity, primary screen, cytotoxicity control for P. falciparum antimalarial project, cell-based, ATP luminescence (AID 2303;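 active = inhibition above 50%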;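 also: 0% = DMSO wells and 100% = digitonin-killed cells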). The note with it: HepG2 viability, 24-48 h, at 10 µM, hits give high values.
Assay [3] addresses L-lactate dehydrogenase (Plasmodium falciparum (isolate CDC / Honduras)) (UniProt Q27743). As to the kind of experiment: PfLDH activity inhibition – cell lysate, 3D7 strain, counter-screen for P. falciparum growth inhibition project (AID 2304).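 Also: 0% = vehicle and 100% = reference inhibitor.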 The note with it: P. falciparum 3D7 crude extract, LDH APAD/NBT absorbance; at 2 µM; hits give high values.
Assay [4] in a line: inhibition of 3D7 malaria parasite growth – strain 3D7 (AID 2306).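 Also: 0% = DMSO wells and 100% = chloroquine plus artemisinin control wells.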 The settings on record: P. falciparum 3D7 erythrocytic growth, LDH absorbance, 72 h; at 2 µM; hits give high values.
The target of assay [5] is Calcium-dependent protein kinase 1 (Plasmodium falciparum (isolate 3D7)) (UniProt P62344). Description: PfCDPK1 kinase inhibitors, biochemical, TCAMS library (AID 1159585; cut-off not given, nearly all actives have IC50 up to about 0.98 µM;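 also: inhibitors leave more ATP so luminescence rises with inhibition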). The note with it: recombinant PfCDPK1, Kinase-Glo ATP depletion luminescence.
Sequence of Calcium-dependent protein kinase 1 (Plasmodium falciparum (isolate 3D7)) (P62344 whole entry, looked up): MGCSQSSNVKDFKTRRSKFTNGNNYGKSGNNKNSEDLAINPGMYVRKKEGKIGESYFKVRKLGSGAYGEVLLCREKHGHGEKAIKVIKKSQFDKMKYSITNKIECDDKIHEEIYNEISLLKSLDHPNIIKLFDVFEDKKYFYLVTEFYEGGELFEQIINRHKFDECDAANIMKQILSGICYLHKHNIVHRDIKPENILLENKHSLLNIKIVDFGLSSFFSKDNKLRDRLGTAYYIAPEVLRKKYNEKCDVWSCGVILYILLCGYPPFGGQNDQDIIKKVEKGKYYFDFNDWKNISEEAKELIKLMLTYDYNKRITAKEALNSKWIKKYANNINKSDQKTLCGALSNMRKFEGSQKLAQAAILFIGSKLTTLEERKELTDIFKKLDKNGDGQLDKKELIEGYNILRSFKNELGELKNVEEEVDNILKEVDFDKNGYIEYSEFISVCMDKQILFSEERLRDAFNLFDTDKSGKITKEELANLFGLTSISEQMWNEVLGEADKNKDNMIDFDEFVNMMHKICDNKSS
For assay [6], the target named is Plasmodium falciparum protein kinase 6 (PK6, PF3D7_1337100) (UniProt Q8IDW1). As to the kind of experiment: PfPK6 kinase inhibitors, biochemical, TCAMS library (AID 1159586). The settings on record: recombinant PfPK6, Kinase-Glo ATP depletion luminescence.
Sequence of Plasmodium falciparum protein kinase 6 (PK6, PF3D7_1337100) (Q8IDW1 1-305): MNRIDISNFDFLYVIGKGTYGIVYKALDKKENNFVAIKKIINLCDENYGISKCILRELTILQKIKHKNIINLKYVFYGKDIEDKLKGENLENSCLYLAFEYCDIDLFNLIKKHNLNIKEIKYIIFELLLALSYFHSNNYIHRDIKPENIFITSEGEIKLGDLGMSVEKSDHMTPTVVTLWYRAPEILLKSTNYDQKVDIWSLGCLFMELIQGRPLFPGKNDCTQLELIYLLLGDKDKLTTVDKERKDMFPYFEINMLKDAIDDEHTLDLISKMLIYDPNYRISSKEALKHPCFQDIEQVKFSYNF
Assay [7] has as its target Protein kinase 7 (PK7), Plasmodium falciparum 3D7 (PF3D7_0213400) (UniProt Q7YTF7). Description: inhibition of Plasmodium PK7 catalytic activity – biochemical, TCAMS antimalarial set, Kinase-Glo luminescence (AID 1159587). The settings on record: recombinant PfPK7, Kinase-Glo ATP depletion luminescence.
In assay [8] the target is Calcium-dependent protein kinase 4 (Plasmodium falciparum (isolate 3D7)) (UniProt Q8IBS5). Description: PfCDPK4 kinase inhibitors, biochemical, TCAMS library (AID 1159588; cut-off not given, nearly all actives have IC50 up to about 0.91 µM). The settings on record: recombinant PfCDPK4, Kinase-Glo ATP depletion luminescence.
Sequence of Calcium-dependent protein kinase 4 (Plasmodium falciparum (isolate 3D7)) (Q8IBS5 whole entry, looked up): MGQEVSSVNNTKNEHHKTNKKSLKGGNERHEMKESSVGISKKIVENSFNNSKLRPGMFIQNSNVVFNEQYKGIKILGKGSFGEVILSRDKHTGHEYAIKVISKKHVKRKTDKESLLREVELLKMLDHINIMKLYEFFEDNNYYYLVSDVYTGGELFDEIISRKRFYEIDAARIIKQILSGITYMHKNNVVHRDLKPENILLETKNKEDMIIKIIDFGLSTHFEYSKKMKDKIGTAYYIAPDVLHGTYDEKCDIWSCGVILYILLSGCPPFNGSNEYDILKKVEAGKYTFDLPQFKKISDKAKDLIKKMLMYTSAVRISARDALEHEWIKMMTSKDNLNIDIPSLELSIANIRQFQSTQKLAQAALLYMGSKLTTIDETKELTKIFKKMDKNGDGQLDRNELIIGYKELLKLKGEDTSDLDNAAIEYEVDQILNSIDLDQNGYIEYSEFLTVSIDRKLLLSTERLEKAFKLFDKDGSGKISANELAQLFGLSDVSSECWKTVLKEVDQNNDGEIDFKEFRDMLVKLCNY

Sequence of Protein kinase 7 (PK7), Plasmodium falciparum 3D7 (PF3D7_0213400) (Q7YTF7 1-343): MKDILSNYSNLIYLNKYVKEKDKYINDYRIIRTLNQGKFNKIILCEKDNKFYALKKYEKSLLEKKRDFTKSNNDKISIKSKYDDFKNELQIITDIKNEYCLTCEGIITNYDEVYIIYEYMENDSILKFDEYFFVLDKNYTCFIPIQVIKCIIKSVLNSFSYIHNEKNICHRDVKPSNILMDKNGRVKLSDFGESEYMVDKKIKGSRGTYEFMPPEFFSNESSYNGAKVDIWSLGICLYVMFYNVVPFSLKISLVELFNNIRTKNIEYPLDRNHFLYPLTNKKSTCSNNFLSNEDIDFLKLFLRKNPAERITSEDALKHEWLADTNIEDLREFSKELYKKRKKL
Sequence of L-lactate dehydrogenase (Plasmodium falciparum (isolate CDC / Honduras)) (Q27743 whole entry, looked up): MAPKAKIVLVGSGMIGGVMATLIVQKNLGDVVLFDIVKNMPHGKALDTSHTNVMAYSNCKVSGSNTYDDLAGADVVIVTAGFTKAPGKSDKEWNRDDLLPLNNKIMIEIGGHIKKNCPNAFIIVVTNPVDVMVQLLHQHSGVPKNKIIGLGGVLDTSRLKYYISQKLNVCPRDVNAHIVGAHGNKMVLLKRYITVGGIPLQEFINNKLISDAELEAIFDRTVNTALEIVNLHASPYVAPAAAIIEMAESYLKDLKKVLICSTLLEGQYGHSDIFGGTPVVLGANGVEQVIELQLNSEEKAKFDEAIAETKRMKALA

Take `NC1CCN(Cc2cccc(-c3cccc(-c4nc5ccccc5[nH]4)c3)c2)C1` (stereo not given): the growth inhibition was -2% in assay [1] and 100% (active) in assay [4]. For the same compound, the inhibition in assay [2] was 14%; in assay [3], -3%. In addition, the outcome in assay [5], in assay [6], in assay [7] and in assay [8] was inactive.
For the compound `O=C(Nc1ccc2c(c1)CCN(C1CCC1)CC2)c1ccc(-c2cn3ccccc3n2)cc1`, the growth inhibition in assay [1] was 42%; in assay [4], 102% (active). In addition, the values for the inhibition in assay [2] and in assay [3] were 13% and 2%, respectively. In addition, the result in assay [5], in assay [6], in assay [7] and in assay [8] was inactive.
Turning to `CCOc1cc(Cc2cnc(N)nc2N)cc(OCC)c1-n1cccc1`, the figures for the growth inhibition in assay [1] and in assay [4] were -1% and 98% (active), respectively. Moreover, the inhibition in assay [2] was -1%; in assay [3] it was -2%. The outcome in assay [5], in assay [6], in assay [7] and in assay [8] was inactive.
`CCc1cn(C)c2c(N3CCCC3=O)cc(C(=O)N[C@@H](Cc3ccccc3)[C@H](O)CNCc3cccc(OC)c3)cc12`: the growth inhibition in assay [1] was 97% (active); in assay [4], 96% (active). In addition, the inhibition is 7% in assay [2] and 0% in assay [3]. For the same compound, the result in assay [5], in assay [6], in assay [7] and in assay [8] was inactive.
As for `O=C(Nc1ccc(C2=NC3CCCCC3N2)cc1)Nc1ccc(C2=NC3CCCCC3N2)cc1` (stereo not given), the values for the growth inhibition in assay [1] and in assay [4] were 76% (active) and 88% (active), respectively. For the same compound, the inhibition was 7% in assay [2] and 0% in assay [3]. Also, the result in assay [5], in assay [6], in assay [7] and in assay [8] was inactive.
For `COc1ccc(O)c(C(=O)c2cc(C#N)c(=O)n(-c3ccc(Oc4ccccc4)cc3)c2)c1`, the growth inhibition is 20% in assay [1] and 97% (active) in assay [4]. For the same compound, the inhibition is 22% in assay [2] and 5% in assay [3]. Moreover, the result in assay [5], in assay [6], in assay [7] and in assay [8] was inactive.
As for `CS(=O)(=O)CCNCc1cc(-c2cc3ncnc(Nc4ccc(OCc5cccc(F)c5)c(Cl)c4)c3s2)cs1`, the growth inhibition in assay [1] is 48%; in assay [4], 99% (active). Also, the inhibition in assay [2] was 8%; in assay [3], -2%. In addition, the result in assay [5], in assay [6], in assay [7] and in assay [8] was inactive.
Take `CC1(C)OC[C@]2(C)[C@@H](CC[C@]3(C)C4=CC(=O)CCC4CC[C@@H]23)O1` (stereo not given in full): the results for the growth inhibition in assay [1] and in assay [4] were 95% (active) and 97% (active), respectively. For the same compound, the figures for the inhibition in assay [2] and in assay [3] were -2% and 1%, respectively. The result in assay [5], in assay [6], in assay [7] and in assay [8] was inactive.
As for `Cc1cc(-c2ccc(NC(=O)c3coc4ccc(N5C[C@@H](C)N(C)[C@@H](C)C5)cc34)cc2C)cc(C)n1`, the values for the growth inhibition in assay [1] and in assay [4] were 62% (active) and 94% (active), respectively. In addition, the inhibition in assay [2] is 13%; in assay [3] it was -4%. In addition, the result in assay [5], in assay [6], in assay [7] and in assay [8] was inactive.
For the compound `NC1=NC2(CCCCC2)N(OCCOc2ccc(Cc3ccccc3)cc2)C(N)=N1`, the growth inhibition in assay [1] is 22%; in assay [4], 86% (active). Moreover, the inhibition in assay [2] is 34%; in assay [3], 2%. The outcome in assay [5], in assay [6], in assay [7] and in assay [8] was inactive.
In the case of `CC(Oc1c(C2CCN(CCCCNC(=O)c3ccc(-c4ccc(C#N)cc4)cc3)CC2)ccc2c1CCCC2)C(N)=O` (stereo not given), the growth inhibition was 83% (active) in assay [1] and 100% (active) in assay [4]. Besides, the results for the inhibition in assay [2] and in assay [3] were 41% and -3%, respectively. Also, the outcome in assay [5], in assay [6], in assay [7] and in assay [8] was inactive.
As for `CCCC(=O)Nc1ccc(OCCCN(Cc2ccccc2C(F)(F)F)c2ccc(C#N)c(C(F)(F)F)c2)cc1`, the results for the growth inhibition in assay [1] and in assay [4] were 79% (active) and 89% (active), respectively. For the same compound, the inhibition was -5% in assay [2] and 2% in assay [3]. For the same compound, the result in assay [5], in assay [6], in assay [7] and in assay [8] was inactive.
As to `CN1CCCC1CCNc1ncc2c(-c3ccc(NC(=O)Nc4cc(C(F)(F)F)ccc4F)cc3)nn(C)c2n1` (stereo not given), the growth inhibition in assay [1] was 72% (active); in assay [4], 96% (active). Moreover, the inhibition in assay [2] is 74% (active); in assay [3], 0%. In addition, the result in assay [5], in assay [6], in assay [7] and in assay [8] was inactive.
Turning to `CCOc1cc(C2C(C(=O)OC(C)C)=C(C)NC3=C2C(=O)CC(c2ccc(Cl)cc2)C3)ccc1OC(C)=O` (stereo not given), the growth inhibition is 20% in assay [1] and 90% (active) in assay [4]. For the same compound, the inhibition in assay [2] was 16%; in assay [3], -3%. The outcome in assay [5], in assay [6], in assay [7] and in assay [8] was inactive.
On to `Cc1ccc(Oc2ccccc2NC(=O)CCc2nc3ccccc3c(=O)[nH]2)cc1`, for which the growth inhibition in assay [1] is 99% (active); in assay [4], 100% (active). Moreover, the results for the inhibition in assay [2] and in assay [3] were 3% and -3%, respectively. Further, the result in assay [5], in assay [6], in assay [7] and in assay [8] was inactive.
`CCN(CCCN1CCCCC1)c1cc(C)nc(Nc2ccc(Oc3ccccc3)cc2)n1`: the growth inhibition in assay [1] was 99% (active); in assay [4] it was 101% (active). Besides, the inhibition is 50% (active) in assay [2] and -3% in assay [3]. The result in assay [5], in assay [6], in assay [7] and in assay [8] was inactive.
For the compound `CCCN(CC)CCOC(=O)c1ccccc1`, the growth inhibition in assay [1] is 1%; in assay [4], 99% (active). The inhibition in assay [2] is 2%; in assay [3] it was -4%. Moreover, the outcome in assay [5], in assay [6], in assay [7] and in assay [8] was inactive.
Regarding `CC(C)CCN1CCC(Oc2ccc(NC(=O)c3ccc(F)cc3)cc2Cl)CC1`, the growth inhibition in assay [1] was 88% (active); in assay [4], 98% (active). For the same compound, the inhibition in assay [2] was 33%; in assay [3] it was 4%. Further, the outcome in assay [5], in assay [6], in assay [7] and in assay [8] was inactive.
Regarding `CCCCCn1c(Sc2ccc(C#N)c([N+](=O)[O-])c2)nnc1-c1cc(OC)cc(OC)c1`, the growth inhibition was 24% in assay [1] and 93% (active) in assay [4]. Also, the results for the inhibition in assay [2] and in assay [3] were 17% and 1%, respectively. The result in assay [5], in assay [6], in assay [7] and in assay [8] was inactive.
Take `COc1ccc(-c2cccc(NC(=O)c3ccc(C#N)cc3)c2)cc1CN1CCN(C)CC1`: the growth inhibition is 2% in assay [1] and 93% (active) in assay [4]. The inhibition in assay [2] was 24%; in assay [3] it was -3%. Further, the result in assay [5], in assay [6], in assay [7] and in assay [8] was inactive.
